Source: PubChem BioAssay
Shown are actives, neighbours in structure and some others; about 12% of the full set was active somewhere.
HP1b chromo inh: blocks HP1-beta chromodomain binding to methylated histone tails; P83916; AlphaScreen HP1-beta / biotin-H3K9me3 peptide binding; Potency, µM (highest dose often 114 µM), inactives show at the highest dose activity change, negative = inhibition, hits mostly inhibitors; 390,000 compounds, 0.56% hits; AID 540317; also: nearly all actives have a fitted effect of over 70% in size
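Compound inhibition of the preformed complex between 50 nM HP1-beta and 50 nM biotinylated H3K9me3 peptide was read by AlphaScreen. Buffer was PBS pH 7.4 with 0.01% Tween-20. Incubations ran 30 min at room temperature, with 10 ug/mL donor/acceptor beads.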
TDP1 inh: blocks human tyrosyl-DNA phosphodiesterase 1; recombinant TDP1, AlphaScreen DNA substrate cleavage; Potency, µM (doses to about 130 µM), inactives show at the top dose activity change, negative = inhibition, most hits filed as inhibitors; 350,000 compounds, 0.28% hits; AID 485290; also: % is scaled to controls: 0 for no effect and ±100 for the full control effect; nearly all actives have a fitted effect of over 40% in size
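Tdp1 1 nM final; 15 min RT w/ cpd; substrate 15 nM, 5 min; beads 10 ug/ml, 10 min; AlphaScreen read. Neg ctrl: no enzyme.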
G9a inh: blocks human histone lysine methyltransferase G9a. Q96KQ7. G9a H3K9 monomethylation, AlphaScreen, 2 h. Potency, µM (series often up to 102 µM), without a hit: at the highest dose activity, negative = inhibition, usual class: inhibitors. 350,000 compounds, 8.8% hits. AID 504332; also: % is scaled to controls: 0 for no effect and ±100 for the full control effect; nearly all actives have a fitted effect of over 75% in size
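Readings reflect AlphaScreen signal from monomethyl-H3K9 antibody detection. HMT at 20 nM; substrate b-H3K9 500 nM; cofactor SAM 20 uM; 2 h RT reaction; compounds tested as titrations in qHTS with 15 min preincubation.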
BAZ2B block: inhibitors of human BAZ2B bromodomain; Q9UIF8; AID 504333; AlphaScreen BAZ2B-H3K14Ac peptide displacement; Potency, µM (titrated, usually from 114 µM), inactives show top-dose activity change, negative = inhibition, most hits filed as inhibitors; 360,000 compounds, 4.4% hits; also: % is scaled to controls: 0 for no effect and ±100 for the full control effect; nearly all actives have a fitted effect of over 60% in size
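Inhibition is scored as reduced AlphaScreen emission. The BAZ2B/b-H3(5-23)K14Ac complex (50 nM each) in PBS pH 7.4, 0.01% Tween-20 meets compound (up to 110 uM) for 30 min at RT before bead addition.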
JMJD2A Tudor inh: inhibitors of human JMJD2A Tudor domain; AlphaScreen JMJD2A-Tudor / H3K4me3 peptide binding; Potency, µM (series often up to 114 µM), for inactives: at the highest dose activity change, negative = inhibition, most hits filed as inhibitors; AID 504339; O75164; 390,000 compounds, 4.4% hits; also: % is scaled to controls: 0 for no effect and ±100 for the full control effect; nearly all actives have a fitted effect of over 50% in size
Sfp PPTase inh: inhibitors of Bacillus subtilis Sfp phosphopantetheinyl transferase; 310,000 compounds, 3.5% hits; AID 1490; Potency, µM, for the others: largest response in the series, negative = inhibition, most hits filed as inhibitors; Biochemical Sfp PPTase activity, qHTS;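 also: the enzyme is Sfp with the accession as filed and its product quenches rhodamine fluorescence; 0% = enzyme reaction without inhibitor and -100% = no enzyme wells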
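Step 1, compound plus 15 nM Sfp-PPTase, 15 min, room temperature. Step 2, add rhodamine-CoA (5 uM) and BHQ-2-YbbR (12.5 uM). Step 3, read 525/598 nm fluorescence at 0 and 30 min.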
The depositor's hits bear a star; ? = inconclusive; / = no result given; [ ] = remark or other dose. Calls follow the shape of the dose curve; as a rule, active = well fitted curve in the direction sought with a large enough effect; inconclusive = small, poorly fitted or top-dose-only effect, or another doubt; inactive = no such curve, though single readings can be large; an effect the other way counts as inactive or inconclusive. Potency is read from the fitted curve at half-maximal effect.

SMILES	HP1b chromo inh	TDP1 inh	G9a inh	BAZ2B block	JMJD2A Tudor inh	Sfp PPTase inh
O=C(O)c1cc2cc(Oc3ccccc3)ccc2[nH]1	42.5%	/	?	-26.9%	-1.4%	12.0%
CC(C)c1cccc2nc3c(c([Si](C)(C)C(C)(C)C)c12)Cn1c-3cccc1=O	/	0.9%	/	/	/	79.4µM*
CCOc1ccc(CN(C)CC(=O)Nc2cccc3ccccc23)cc1OC	?	-5.3%	7.08µM*	/	0.794µM*	?
CCOC(=O)c1c(CC(C)C)csc1N	16.8%	1.8%	39.8µM*	?	-14.4%	1.7%
CCOc1cc(N2CCOCC2)c(OCC)cc1NC(=O)c1cc(C)cc(C)c1	-8.8%	2.7%	?	-33.5%	-25.1%	-27.7%
Cc1ccc(CCC(=O)Nc2ccc(S(N)(=O)=O)cc2)o1	12.8%	9.1%	2.24µM*	14.8%	-10.2%	5.01µM*
O=C(NCCCc1nc2ccccc2n1Cc1ccc(Cl)cc1)C1CCCCC1	19.6%	-2.5%	8.0%[59 µM]	-3.2%	-16.1%	/
S=C(c1c[nH]c2ccccc12)N1CCOCC1	?	-2.4%	11.2µM*	-20.2%	-26.4%	22.4µM*
COc1cccc(/C=N/Nc2ccc([N+](=O)[O-])cn2)c1O	414.0%	/	95.1%	39.8µM*	?	10.0%
CC1(C)Cc2c(c(N3CCOCC3)nc3snc(Br)c23)CO1	36.9%	3.1%	?	-6.0%	?	44.7µM*
COC(=O)c1sc2nc(C)cc(C)c2c1N	64.5%	1.2%	-13.3%[0.501 µM]	12.3%	6.3%	1.3%
CCCN(C(=O)CSc1n[nH]c(-c2ccc(OC)cc2)n1)c1c(N)n(Cc2ccccc2)c(=O)[nH]c1=O	22.0%	1.4%	44.7µM*	1.9%	-14.4%	/
O=C(CSc1nnc(NC(=O)C2CC(=O)N(c3ccccc3)C2)s1)NC1CCCC1 (centres undefined)	13.6%	3.7%	0.9%	1.8%	-2.9%	9.1%
O=C1CN(C(=O)COC(=O)/C=C/c2ccc(OC(F)F)cc2)c2ccccc2N1	9.5%	0.0%	-8.3%[59 µM]	-10.5%	-4.3%[57.1 µM]	-5.9%
O=C(O)C(c1ccccc1)N1C(=O)/C(=C\c2ccc(-c3ccc(Br)cc3)o2)SC1=S (centres undefined)	?	/	39.8µM*	20µM*	20µM*	-23.3%
O=C1c2ccccc2C(=O)N1CCc1c[nH]c2ccccc12	16.9%	7.2%	-28.9%	-33.2%	?	-11.5%
O=C(OCc1c(F)cccc1Cl)c1cccnc1Cl	42.4%	/	56.4%	36.0%	33.6%	9.5%
O=C(CSc1ccc(-c2ccccn2)nn1)c1ccc([N+](=O)[O-])cc1	6.2%	7.9%	39.8µM*	8.91µM*	?	31.6µM*
O=C1Cc2cc(S(=O)(=O)Nc3ccccc3Cl)cc3c2N1CCC3	41.5%	4.5%	-10.7%	-14.4%	-13.1%	8.7%
O=[S+]1([O-])N=C(Oc2cccnc2)c2ccccc21	/	1.2%	/	/	2.1%	/
COc1ccc(-c2csc(=NCCO)n2-c2ccccc2)cc1	?	/	50.1µM*	31.6µM*	?	-6.9%
O=C(Nc1nn[nH]n1)c1ccc(S(=O)(=O)N2CCCCC2)cc1	57.6%	5.9%	50.1µM*	70.8µM*	?	-23.1%
O=C(O)CC(C(=O)O)C(c1ccccc1)c1ccccc1 (centres undefined)	0.6%	/	/	/	-20.7%	/
CCNC(=O)c1ccccc1SCC(=O)Nc1ccc(F)cc1	-7.2%	8.9%	-33.8%	-24.8%	12.6µM*	-12.0%
CCOc1ccccc1CNC(=O)CN1C(=O)c2cccnc2Oc2ccc(Cl)cc21	26.6%	1.2%	-4.8%[59 µM]	0.4%	-4.3%	/
SMILES	HP1b chromo inh	TDP1 inh	G9a inh	BAZ2B block	JMJD2A Tudor inh	Sfp PPTase inh
Cc1cc(C(=O)NNC(=O)c2ccc(F)cc2)c(C)s1	21.8%	-0.5%	/	/	-8.9%	/
CCC(CC)c1nnc(NC(=O)c2cc(C(=O)OC)cc([N+](=O)[O-])c2)s1	-8.9%	2.7%	8.91µM*	-30.6%	-22.4%	44.7µM*
COc1ccc(CNC(=O)Cn2c(=O)nc(-c3ccccc3)c3ccccc32)cc1OC	3.1%	6.2%	-0.1%[59 µM]	-3.1%	-14.6%	/
CC(C(=O)O/N=C(\N)c1cccnc1)c1ccc([N+](=O)[O-])cc1 (centres undefined)	33.4%	6.9%	?	-20.5%	-27.8%	6.6%
CC(C)Oc1ccc(C(=O)Nc2ncn[nH]2)cc1	60.3%	3.2%	-71.1%	50.1µM*	?	8.9%
O=c1c2cc([N+](=O)[O-])cc([N+](=O)[O-])c2[nH]n1-c1ccccc1	35.5µM*	/	28.2µM*	39.8µM*	35.5µM*	-18.5%
COc1ccc(C(=O)NCc2ccc3[nH]c(C)cc3c2)cc1OC	23.8%	7.0%	35.5µM*	?	-30.0%	-24.8%
COC(=O)CCc1c(C)[nH]c(=S)[nH]c1=O	15.7%	-8.0%	?	0.3%	-13.9%	89.1µM*
C[C@H](CO)N1C[C@H](C)[C@@H](CN(C)C(=O)Nc2ccc3c(c2)OCO3)Oc2ccc(NC(=O)CCC(F)(F)F)cc2C1=O	35.9%	0.8%	/	/	-19.3%	/
CCCCN1C(=O)c2ccc(C(=O)OCC(=O)NCCc3ccc(S(N)(=O)=O)cc3)cc2C1=O	16.6%	1.9%	/	/	-6.2%	/
Cc1onc(C(=O)Nc2sc3c(c2C(N)=O)CCCC3)c1[N+](=O)[O-]	?	/	/	?	?	25.1µM*
O=C(NCC1CCCO1)c1ccc2c(=O)n(Cc3ccc(Cl)cc3)c(=S)[nH]c2c1 (centres undefined)	35.1%	0.0%	12.9%	11.6%	-4.4%	7.8%
O=C(/C=C/c1ccc([N+](=O)[O-])cc1)N1CCN(Cc2ccccc2)CC1	23.3%	2.1%	-2.5%	2.3%	-9.0%	10.6%
CC(NC(=O)CCNS(=O)(=O)c1ccc2c(c1)oc(=O)n2C)c1ccccc1 (centres undefined)	27.1%	3.3%	22.9%	0.9%	-5.5%	12.5%
COc1ccccc1NC(C)=O	-1.3%	0.0%	7.0%[59 µM]	/	-8.4%[11.4 µM]	11.7%
CC1(C)CCN2CCC(C)(C)c3c(O)ccc1c32	?	10.3%	10µM*	44.7µM*	56.2µM*	20µM*
Cc1ccc(C(=O)N2CCN(c3ccc(NC(=O)c4cc(C)cc(C)c4)cc3)CC2)cc1	38.3%	1.3%	-5.9%[0.501 µM]	-9.1%	-2.2%	1.6%
Cc1ccccc1-c1ccc2ncnc(NCc3cccs3)c2c1	/	/	-36.9%[0.501 µM]	/	/	?
Cc1c(F)cccc1NC(=O)CCCCCC1NC(=O)NC1C (centres undefined)	?	-1.2%	0.708µM*	1µM*	0.891µM*	-14.1%
Cc1c(C)c2ccc(OCC(=O)NCCCn3ccnc3)cc2oc1=O	42.5%	4.4%	1.1%	-17.4%[57.1 µM]	22.4µM*	-1.6%
Cc1ccc2[nH]c3c(c2c1)CCCC3NC(=O)CCl (centres undefined)	3.9%	/	-9.8%[0.501 µM]	-36.9%	?	16.9%
